The results in this text go back to article PMC12431657, “Discovery and mechanistic insights of dibenzoylmethane as a broad spectrum inhibitor of coronavirus” (PLOS Pathogens, 2025).

Each structure is given as a SMILES string. Like-named read-outs stand apart in the source and are kept apart here. Out of some 3,300 compounds screened, about 95 (3%) showed an effect of 50% or more. Shown is part of a subset that was picked to be rich in strong results.

For this assay, the system named is HCoV-229E. Also noted: species or system Huh-7; HTS, protection from HCoV-229E induced cell death, luminescent cell viability (CellCounting-Lite 2.0), inhibition rate. To be noted: 24 h post infection, 1 h compound pre-incubation, 10 µM, inhibitor.

With `O=C(OCc1ccccc1)c1ccccc1` [Benzyl benzoate], the “229E Inhibition rate” value is listed as 12.5%.

As for `CC(=O)OCc1ccccc1` [Benzyl acetate], the “229E Inhibition rate” value worked out at 50.3%.

On to `O=C(OCc1ccccc1)c1ccccc1O` [Benzyl salicylate], for which the “229E Inhibition rate” value came out at 24.5%.

As to `C[C@H]1O[C@@H](Oc2ccc(COC(=O)CC(O)(CC(=O)OCc3ccc(O[C@@H]4O[C@H](CO)[C@@H](O)[C@H](O)[C@H]4O)cc3)C(=O)Oc3ccc(O[C@H]4O[C@H](CO)[C@@H](O)[C@H](O)[C@H]4O)cc3)cc2)[C@H](O)[C@@H](O)[C@@H]1O` (stereo partly shown) [Parishin], the “229E Inhibition rate” value is 9.7%.

In the case of `O=C1CC(C(=O)O)c2c1oc(=O)c1cc(O)c(O)c(O)c21` (stereo not shown) [Brevifolincarboxylic acid], the “229E Inhibition rate” value came to 6.4%.

On to `C[C@H]1[C@H](C)CC[C@]2(C)CC[C@]3(C)C(=CC[C@@H]4[C@@]5(C)CC[C@@H](O)[C@](C)(C(=O)O)[C@@H]5CC[C@]43C)[C@H]12` [β-Boswellic acid], for which the “229E Inhibition rate” value is 22.5%.

Take `CCCCCCCCCCC(=O)OC` [Methyl undecanoate]: the “229E Inhibition rate” value is listed as 56.2%.

For `CCCCCCCCCCCCCCCCCCCCCCCC(=O)OC` [Methyl tetracosanoate], the “229E Inhibition rate” value is 11.5%.

`CCCCCCCCCCCCCCCCCC(=O)OC` [Methyl stearate]: the “229E Inhibition rate” value is 17.9%.

For the compound `C=C1C[C@@]23CC[C@H]4[C@@](C)(CCC[C@@]4(C)C(=O)O)[C@@H]2CC[C@]1(O[C@@H]1O[C@H](CO)[C@@H](O)[C@H](O[C@@H]2O[C@H](CO)[C@@H](O)[C@H](O)[C@H]2O)[C@H]1O[C@@H]1O[C@H](CO)[C@@H](O)[C@H](O)[C@H]1O)C3` [Rebaudioside B], the “229E Inhibition rate” value turned out to be 36.9%.

In the case of `COc1cc(/C=C/C=O)ccc1O` [Coniferaldehyde], the “229E Inhibition rate” value was 38.5%.

For `Nc1ncnc2c1ncn2[C@@H]1O[C@H](CO)C[C@H]1O` [Cordycepin], the “229E Inhibition rate” value is 15.3%.

With `Nc1ncnc2c1ncn2[C@@H]1C[C@H](CO)[C@@H](O)[C@H]1O` [Aristeromycin], the “229E Inhibition rate” value turned out to be 57.5%.

`Nc1ncnc2c1ncn2[C@H]1C[C@H](O)[C@@H](CO)O1` [2'-Deoxyadenosine monohydrate]: for the setting “229E Inhibition rate, 24 h”, the “229E Inhibition rate” value is listed as 8.6%.

Turning to `O=C(/C=C/c1ccccc1)c1ccccc1` [trans-Chalcone], the “229E Inhibition rate” value (229E Inhibition rate, 24 h) is on record as 5.4%.

In the case of `O=C1C[C@@](O)(C(=O)O)[C@@H](C(=O)O)O1` [(-)-Hydroxycitric acid lactone], the “229E Inhibition rate” value is on record as 7.8%.

As to `O=C(O)CCCC(O)C(=O)O` (stereo not shown) [2-Hydroxyadipic acid], the “229E Inhibition rate” value stood at 14.9%.

In the case of `C[S@@+]([O-])CCCCN=C=S` [(R)-sulforaphane], the “229E Inhibition rate” value worked out at 54%.

For `C=C1C(=O)[C@@]23[C@H](O)C[C@@H]4C(C)(C)CC[C@H](O)[C@@]4(CO)[C@@H]2CC[C@@H]1[C@H]3O` [Kamebakaurin], the “229E Inhibition rate” value is 0%.

Take `C=C1C(=O)[C@@]23[C@@H]4OC5O[C@@]2(O)[C@@H](O)[C@@H]2C(C)(C)CC[C@@H](O)[C@]52[C@@H]3CC[C@@H]14` [ponicidin]: the “229E Inhibition rate” value is listed as 95.6%.

Consider `C=C1C(=O)[C@]23[C@H](O)[C@H]1CC[C@H]2[C@@]12CO[C@]3(O)[C@@H](O)[C@@H]1C(C)(C)CC[C@@H]2O` [Oridonin], for which the “229E Inhibition rate” value turned out to be 0%.

In the case of `COc1c2ccoc2c(O)c2oc(=O)ccc12` [8-Hydroxybergapten], the “229E Inhibition rate” value was 7.9%.

Regarding `C/C=C1\C(=O)C[C@H]2[C@@H]3CCC4=CC(=O)CC[C@]4(C)[C@H]3CC[C@]12C` [(Z)-Guggulsterone], the “229E Inhibition rate” value (229E Inhibition rate, 24 h) amounted to 6.7%.

Regarding `C/C=C(/C)C(=O)O[C@@H]1[C@H](OC(=O)CC(C)C)c2c(ccc3ccc(=O)oc23)OC1(C)C` [Praeruptorin C], the “229E Inhibition rate” value is reported as 32.9%.

On to `C/C=C(\C)C(=O)OC1c2c(ccc3ccc(=O)oc23)OC(C)(C)C1OC(=O)/C(C)=C/C` (stereo not shown) [Praeruptorin B], for which the “229E Inhibition rate” value is 53.9%.

As to `C/C=C(/C)C(=O)O[C@H]1[C@@H](OC(C)=O)c2c(ccc3ccc(=O)oc23)OC1(C)C` [Praeruptorin A], the “229E Inhibition rate” value stood at 19.1%.

With `C/C=C(/C)C(=O)O[C@H]1[C@@H](OC(=O)CC(C)C)c2c(ccc3ccc(=O)oc23)OC1(C)C` [Praeruptorin E], the “229E Inhibition rate” value worked out at 43.4%.

As to `C/C=C(/C)C(=O)O[C@@H]1c2c(ccc3ccc(=O)oc23)OC(C)(C)[C@@H]1OC(=O)/C(C)=C\C` [(-)-Anomalin], the “229E Inhibition rate” value was 51.7%.
